Source: PubChem BioAssay (NCI)
The panel holds about 83,000 compounds, 20% with a hit somewhere; the sample as a whole holds those more often.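 The test compound was applied at a single concentration to cells in 96-well plates for 48 hours, and percent growth was recorded.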 A number with no mark means an inactive call. Activity calls are given as the source filed them. How the source made its calls: active means growth percent below 10; inactive means the rest.

Columns and labels:
Assay in all cases: NCI-60 one-dose screen, 48 h (100 = growth as untreated, 0 = no growth, -100 = all killed)
Details in all cases: 10 µM unless noted
SK-MEL-2 melanoma = system: SK-MEL-2 melanoma
EKVX NSCLC = system: EKVX NSCLC
SN12C renal = system: SN12C renal
UO-31 renal = system: UO-31 renal
TK-10 renal = system: TK-10 renal
ACHN renal = system: ACHN renal
CAKI-1 renal = system: CAKI-1 renal
A498 renal = system: A498 renal
CCRF-CEM leukemia = system: CCRF-CEM leukemia
MOLT-4 leukemia = system: MOLT-4 leukemia

SMILES	growth (SK-MEL-2 melanoma)	growth (EKVX NSCLC)	growth (SN12C renal)	growth (UO-31 renal)	growth (TK-10 renal)	growth (ACHN renal)	growth (CAKI-1 renal)	growth (A498 renal)	growth (CCRF-CEM leukemia)	growth (MOLT-4 leukemia)
O=S(=O)(Nc1ccc(F)c(Cl)c1)c1ccc(-c2cnc(C3CC3)o2)cc1	38%	32.2%	49.9%	41.8%	44%	44.5%	32.5%	-14.5% (active)	19.6%	29.5%
CC1CN(C(C)C)C(=S)N(c2ccccc2)C1=O (stereo not given)	98.5%	88.6%	101%	84.6%	112%	100%	68.9%	101%	90.6%	90%
CC#CC#Cc1cccc(=O)o1	-47.3% (active)	20.7%	81.6%	40.7%	73.7%	68.5%	4.28% (active)	113%	11.9%	64.9%
CSc1[nH]c2ncnc(N)c2c1C#N	91%	83.2%	99.4%	76%	85.4%	97.4%	37.7%	125%	110%	89.7%
CN1CCN(c2ccc3nc(-c4ccc5nc(-c6ccc(OCCC(C)(C)C)cc6)[nH]c5c4)[nH]c3c2)CC1	5.57% (active)	52.8%	75.4%	85.3%	89.9%	64.4%	65.4%	88.6%	-50% (active)	-41.2% (active)
CN1CCN(Cc2ccc(NC(=O)c3cncc(C#Cc4c(N)ncc5ccc(C#N)cc45)c3)cc2C(F)(F)F)CC1	57.4%	-55.3% (active)	6.26% (active)	-88.5% (active)	18.3%	-92.8% (active)	58.3%	43.3%	-14.2% (active)	-21.3% (active)
COCCCN=C(N)c1ccc(NC(=O)c2ccc(C(=O)Nc3ccc(C(N)=NCCCOC)cc3)cc2)cc1	102%	76.9%	95%	96.6%	113%	113%	95.2%	208%	108%	85.9%
CC1CN(Cc2ccco2)C(=S)N(c2ccccc2)C1=O (stereo not given)	108%	84.2%	92%	89.6%	100%	93.8%	60.4%	100%	83.7%	122%
O=C1c2cccnc2C(=O)c2c1c(C(=O)OCCN1CCOCC1)c1ccccn21	7.23% (active)	13.1%	-30.4% (active)	-26.7% (active)	-6.05% (active)	7.94% (active)	14.4%	-30.4% (active)	8.9% (active)	-16.2% (active)
COc1ccc(-c2csc(NC(=O)CN3CCN(c4cc5c(cc4F)c(=O)c(C(=O)O)cn5C4CC4)CC3)n2)cc1	-11.5% (active)	26.2%	4.18% (active)	21%	18%	11.8%	21.3%	-10.1% (active)	22.2%	24.2%
COc1ccc(-c2cc(NC(=O)Nc3ccc(O)cc3)no2)cc1	102%	77.2%	74.8%	41.9%	96.9%	55.4%	31.2%	30.9%	31%	19.2%
CC(=O)C1=C(O)C=C2Oc3c(C(=O)/C=C/c4cc(C(F)(F)F)cc(C(F)(F)F)c4)c(O)c(C)c(O)c3[C@]2(C)C1=O	-49.7% (active)	-33.9% (active)	-34.1% (active)	-31.4% (active)	-32.5% (active)	-75.7% (active)	5.35% (active)	-87.7% (active)	-18.1% (active)	-14.1% (active)
Nc1nc2c(c3ncccc13)C(c1cccc(Br)c1)Cc1ncccc1-2 (stereo not given)	3.12% (active)	41%	34.4%	33.8%	35.2%	43%	41.4%	-14.9% (active)	8.84% (active)	7.86% (active)
COc1ccc(-c2nn(-c3ccccc3)cc2/C=C/C(=O)OCc2cn(-c3ccc(F)c(Cl)c3)nn2)cc1	86.9%	101%	80.1%	43%	118%	83.3%	79.2%	77.3%	101%	71.2%
NCCN1CCN(c2nccc(-c3ccc4ccccc4c3)n2)CC1	76.9%	75.6%	52.1%	12.4%	73.9%	46.5%	45.3%	61.6%	18%	22.1%
Cc1ccccc1CCO	86.3%	105%	107%	88.8%	82.4%	98.4%	100%	96.5%	116%	111%
CC(=O)OC1Oc2cc(C)c(C)cc2-c2oc(=O)c(-c3cc4ccc(N(C)C)cc4oc3=O)cc21 (stereo not given)	92.4%	41.5%	84.2%	51.4%	89.6%	103%	65.4%	57.8%	54.9%	-17.4% (active)
CC/C(Cc1ccccc1)=C(/c1ccc(O)cc1)c1ccc(OCCN2CCCC2)cc1	-52.3% (active)	-21.4% (active)	-11.6% (active)	-79.8% (active)	13.1%	-68.5% (active)	-72.4% (active)	54.9%	-33.3% (active)	-22.7% (active)
N=c1c2ccccc2nc2n1CCCCC2	114%	103%	104%	89.7%	123%	105%	95.1%	121%	92.9%	117%
CCCCCCCCSC1=CC(=O)C(OC)=C(OC)C1=O	26.3%	43.8%	10.7%	-92.7% (active)	-99.3% (active)	-77.8% (active)	-45.6% (active)	65.5%	-15.8% (active)	-5.17% (active)
CC(=O)C1=C(O)C=C2Oc3c(C(=O)/C=C/c4ccccc4)c(O)c(C)c(O)c3[C@]2(C)C1=O	-3.97% (active)	36.7%	23.4%	30.7%	33.6%	48.2%	46.7%	14.3%	22.1%	32.6%
COc1ccc(S(=O)(=O)NCCNc2nccc(-c3c(-c4cccc([N+](=O)[O-])c4)nc4sccn34)n2)cc1	100%	82.1%	70.3%	49.3%	108%	62.4%	68.1%	63.7%	75.2%	60.7%
COc1cccc(-c2nc3sccn3c2-c2ccnc(NCCCNS(=O)(=O)c3ccccc3)c2)c1	27.4%	42.7%	31.4%	9.36% (active)	88.2%	26.9%	27.8%	57.9%	12.3%	14.1%
S=c1[nH]nc(CSc2ncnc3c2c(-c2ccccc2)cn3-c2ccc(Cl)cc2)o1	105%	92%	92.8%	73%	114%	92.7%	76.2%	94.7%	90.2%	98.1%
COc1ccc(C2Nc3ccccc3-n3cccc32)cc1 (stereo not given)	92.7%	68.8%	97.4%	58.3%	100%	88%	89%	93.2%	104%	120%
C/C(Cc1ccc(Cl)cc1)=C(\c1ccc(OCCN2CCCCCC2)cc1)c1ccc(OC(=O)C2CCCCC2)cc1	81.6%	81%	67%	40.9%	84.1%	87%	80.8%	82%	55.3%	25.6%
CCN(CC)c1ccc(/C=C/C2=[N+](C)c3ccccc3C2(C)C)cc1	-1.48% (active)	0.0796% (active)	1.41% (active)	22.1%	28.7%	-1.03% (active)	-8.77% (active)	50.7%	7.5% (active)	15.1%
